Rows were chosen to be rich in hits. Some 11% of all compounds tested hit in one or more screens of this group.
HPGD inh: inhibitors of human 15-hydroxyprostaglandin dehydrogenase (HPGD); P15428; purified HPGD, NADH fluorescence kinetic, PGE2 substrate; Potency, µM, for the others: at the top dose activity change, negative = inhibition, most hits filed as inhibitors; 150,000 tested, 4.3% active; also: potency is read from the fitted curve at half-maximal effect
Target sequence (P15428 whole entry, looked up): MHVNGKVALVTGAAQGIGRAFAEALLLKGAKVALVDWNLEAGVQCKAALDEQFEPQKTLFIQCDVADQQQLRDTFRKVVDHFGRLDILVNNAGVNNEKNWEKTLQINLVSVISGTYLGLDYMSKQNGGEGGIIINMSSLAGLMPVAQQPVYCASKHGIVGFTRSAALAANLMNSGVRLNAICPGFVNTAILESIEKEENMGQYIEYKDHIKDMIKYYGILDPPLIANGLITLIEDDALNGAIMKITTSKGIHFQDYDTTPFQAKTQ
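NADH formation kinetics: reaction with 30 uM PGE2 and 1 mM NAD+ (final), 20 nM enzyme, Tris-HCl pH 8 with Tween 20, after 15 min compound preincubation at room temperature. Fluorescence change, last versus first of five reads.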
PNC inhibitor: perinucleolar compartment assembly inhibition; PC3M PTB-GFP, PNC prevalence imaging, 16 h; hits give low values; activity change (PNC), negative = inhibition, % at 10 µM; 140,000 tested, 3.1% active;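 active = readout at or below -70, meaning at least 70% loss of cells showing the perinucleolar compartment, a nuclear body marking cancer cells; inconclusive = readout between -30 and a set limit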;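 also: plate controls were DMSO wells for no effect and camptothecin positive control wells for full effect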
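PC3M cells stably expressing PTB-GFP, 750–1000 cells/well, treated 16 h at 37 °C with compound (23 nl of library stock), in duplicate. After paraformaldehyde fixation and Hoechst stain, imaged at 20x; PNC prevalence scored by image analysis.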
12-hLO inh: inhibitors of human 12-lipoxygenase (ALOX12) | 150,000 tested, 0.12% active | purified 12-hLO, xylenol orange hydroperoxide absorbance | P18054 | AID 1452 | Potency, µM (highest dose often 57.1 µM), inactives show at the highest dose activity change, negative = inhibition, usual class: inhibitors; active = well fitted curve in the direction sought with a large enough effect; inconclusive = small, poorly fitted or top-dose-only effect, or another doubt; inactive = no such curve, though single readings can be large; an effect the other way counts as inactive or inconclusive; also: potency is read from the fitted curve at half-maximal effect; nearly all actives have a fitted effect of over 55% in size
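Xylenol orange chromogenic assay: hydroperoxide from 12hLO oxidises Fe(II), giving red-shifted Fe(III)-XO absorbance. Conditions: 150 nM enzyme, 40 uM arachidonic acid, 25 mM Hepes pH 7.0, 0.01% Triton X-100, 30 min, room temperature.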
ALDH1A1 inh: ALDH1A1 (human) enzyme inhibition | 220,000 tested, 7.3% active | Purified ALDH1A1, NADH fluorescence, propionaldehyde substrate | AID 1030 | Potency, µM (doses to about 75.3 µM), for the others: at the top dose activity, negative = inhibition, most hits filed as inhibitors;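 also: potency is read from the fitted curve at half-maximal effect; plate controls were no enzyme wells and a reference inhibitor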
Target sequence (P00352 whole entry, looked up): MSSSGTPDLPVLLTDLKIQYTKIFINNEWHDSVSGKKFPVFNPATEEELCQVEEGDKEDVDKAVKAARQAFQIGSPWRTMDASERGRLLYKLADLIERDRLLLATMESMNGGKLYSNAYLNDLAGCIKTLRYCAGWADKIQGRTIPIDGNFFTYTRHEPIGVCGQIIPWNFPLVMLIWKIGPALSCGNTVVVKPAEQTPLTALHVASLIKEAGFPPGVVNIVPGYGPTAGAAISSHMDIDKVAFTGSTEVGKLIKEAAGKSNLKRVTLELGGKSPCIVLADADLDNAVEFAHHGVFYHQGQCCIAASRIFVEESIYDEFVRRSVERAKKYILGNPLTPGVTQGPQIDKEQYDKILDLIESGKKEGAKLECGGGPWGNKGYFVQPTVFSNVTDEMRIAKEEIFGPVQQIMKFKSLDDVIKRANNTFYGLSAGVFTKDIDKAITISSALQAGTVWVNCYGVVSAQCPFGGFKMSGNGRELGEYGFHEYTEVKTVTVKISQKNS
IMPase Li inh: IMPase inhibition in cells with lithium potentiation; AID 1457; 210,000 tested, 0.35% active; Potency, µM (titrated, usually from 59.4 µM), without a hit: top-dose activity, negative = IMPase inhibition, hits mostly inhibitors; CHO-M1 cells, IP1 TR-FRET (IP-One), carbachol + lithium; active = well fitted curve in the direction sought with a large enough effect; inconclusive = small, poorly fitted or top-dose-only effect, or another doubt; inactive = no such curve, though single readings can be large; an effect the other way counts as inactive or inconclusive;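 also: IP1 builds up when IMPase is blocked and the TR-FRET signal falls; potency is read from the fitted curve at half-maximal effect; plate controls were basal vehicle for no effect and high inhibitor control for full effect; nearly all actives have a fitted effect of over 50% in size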
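Concentration–response in CHO-M1 cells, lithium-potentiated; 30 min at 37C. IP1 detected by competitive TR-FRET after 10 min lysis at RT. Hill-fitted AC50.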
IMPase inh: cell-permeable inhibitors of inositol monophosphatase (IMPase). AID 901. 120,000 tested, under 10 active. CHO-M1 cells, IP1 accumulation, HTRF TR-FRET ratio. inhibition (IP1 accumulation), % at 46.1 µM. P97697; active = well fitted curve in the direction sought with a large enough effect in the signal ratio, not every such curve was filed as active; inconclusive = small, poorly fitted or top-dose-only effect, or a change in a side signal; inactive = no such curve, though single readings can be large or run the other way; the % refers to the signal ratio;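 also: cells stimulated with carbachol in lithium chloride buffer; plate controls were DMSO basal wells for no effect and reference inhibitor wells for full effect; higher means more IMPase inhibition seen as more IP1 and lower FRET ratio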
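In this qHTS, compounds (final up to 46 uM) act on CHO-M1 cells that are then activated through the M1 receptor with carbachol, in pH 7.4 buffer containing 50 mM LiCl, for 30 min. IP1 accumulation is quantified by the IP-One immunoassay.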
* marks the source's active call; other numbers are inactive results; ? = inconclusive; · = not tested or not shown; [ ] = remark or other dose. Unless noted, calls follow the shape of the dose curve; as a rule, active = well fitted inhibition curve with a large enough effect (not every such curve was filed as active); inconclusive = small, poorly fitted or top-dose-only effect, or another doubt; inactive = no such curve, though single readings can be large or run the other way. Unless noted, % is scaled to controls: 0 for no effect and ±100 for the full control effect.

SMILES | HPGD inh | PNC inhibitor | 12-hLO inh | ALDH1A1 inh | IMPase Li inh | IMPase inh
CC(C)(C)c1ccc(NC(=O)Nc2ccc(OCC(=O)N3CCOCC3)cc2)cc1 | · | · | · | -2% | -6% | ·
CC1=C(C(=O)OC2CCCC2)C(c2ccccc2Cl)CC(=O)N1 (stereo not given) | · | · | · | · | · | 7
Cc1ccc(N(C(=O)c2snc(C(N)=O)c2N)C(C(=O)NCCC(C)C)c2ccco2)cc1 (stereo not given) | · | · | · | 15% | -3% | ·
O=C(O)c1ccccc1-c1nc2ccccc2n1-c1ccccc1 | 3% | -109* | -2% | 0% | -8% | ·
Cc1cc(C)n2nc(SCc3nnc(SCc4ccccc4C)s3)nc2n1 | 25µM* | ? | -5% | 13% | 17%[38.3 µM] | 1
NNC(=O)c1ccc2[nH]c3c(c2c1)CCCC3 | · | · | · | 18µM* | 1% | ·
COC(=O)C(/C=C/C(C)Cc1cc(Br)cc(OCc2ccccc2)c1OC)OCc1ccccc1 (stereo not given) | · | · | · | -10%[13.5 µM] | · | ·
Cc1cc2nc(-c3ccc(NC(=O)c4ccccc4F)cc3)oc2cc1C | · | · | · | · | · | -6
Cn1c(=O)c2c(nc(SCc3cccnc3)n2Cc2ccccc2)n(C)c1=O | -22% | -14 | -5% | 22µM* | 3%[38.3 µM] | 6
COC(=O)C1=C(C)N(CCc2ccc(OC)c(OC)c2)C(=O)C1 | -16% | -22 | -6% | ? | -8%[38.3 µM] | -3
Oc1cc2c(cc1C(c1ccc(Cl)c(Cl)c1)N1CCCC1)OCO2 (stereo not given) | · | · | · | 0.79µM* | 19% | ·
COc1cc(OC)cc(-n2nnnc2SCC(=O)N2CCCC2)c1 | -13% | ? | 1% | 2% | 15%[38.3 µM] | 8
c1ccc(Cc2nn3c(C4COc5ccccc5O4)nnc3s2)cc1 (stereo not given) | 8.9µM* | ? | 1% | 2µM* | 10% | 1
Cc1c(C(=O)N2CCCCCC2)oc2ccccc12 | 16µM* | 26 | 0% | -10% | 18%[38.3 µM] | 0
CCOC(=O)c1cc(OC(=O)c2cc(Cl)ccc2OC)n(-c2ccccc2)n1 | · | · | · | · | · | -9
Cc1cc(C)n(-c2nc3ccccc3nc2N2CCN(c3cccc(C(F)(F)F)c3)CC2)n1 | · | · | · | · | · | -7
Cc1cc(C(=O)C(C)Cl)c(C)n1Cc1ccco1 (stereo not given) | · | · | · | 7.1µM* | 10% | ·
CCOC(=O)C1CCCN(C(=O)CCc2ccccc2)C1 (stereo not given) | · | 5 | 5% | ? | · | 6
CCOC(=O)C(Sc1nnc2c3ccccc3n(CC)c2n1)C(=O)OCC | ? | 37 | -1% | ? | 23%[38.3 µM] | 2
CC(=O)N[C@@H](CC(=O)O)C(=O)O | -6% | · | -3%[25.6 µM] | -4%[20.9 µM] | 2% | 2[20.6 µM]
Cc1nn(Cc2ccccc2)c2c1C(c1ccncc1)C(C#N)=C(N)O2 (stereo not given) | -16% | ? | 0% | ? | -2%[38.3 µM] | 11
O=[N+]([O-])c1ccc(N2CCOCC2)cc1N1CCCCC1 | · | · | · | 5.6µM* | -5% | ·
CCc1nnc(NC(=O)CSc2nccn2-c2cccc(C)c2C)s1 | -16% | 8 | -3% | 16µM* | 36%[38.3 µM] | 3
Cc1cccc(CN2CCN([C@@H](c3ccccc3)c3ccc(Cl)cc3)CC2)c1 | -4% | · | -5%[25.6 µM] | -3%[20.9 µM] | 2% | 7[20.6 µM]
CS(=O)(=O)N1CCC(C(=O)Nc2cc(Cl)cc(Cl)c2)CC1 | · | · | · | -8% | 1% | ·
SMILES | HPGD inh | PNC inhibitor | 12-hLO inh | ALDH1A1 inh | IMPase Li inh | IMPase inh
CC1CCC2C(=O)N3C(CCC(C)[C@@H]3c3cccc(N4CCOCC4)c3)C(=O)N2C1c1cccc(N2CCOCC2)c1 (stereo not given in full) | · | · | · | 6%[13.5 µM] | · | ·
O=Cc1cn(-c2ccc(F)cc2)c2ccccc12 | -11% | 34 | -2% | 2µM* | -2% | ·
CC(=O)n1cc([C@H]2C=C(C(=O)NCc3ccccc3)O[C@@H](OCc3ccc(CO)cc3)C2)c2ccccc21 | · | · | · | 16µM* | 1% | ·
CC(=O)OC1C(=O)[C@@]2(C)C(O)CC3OC[C@]3(OC(C)=O)C2C(OC(=O)c2ccccc2)[C@]2(O)CC(OC(=O)C(O)C(NC(=O)c3ccccc3)c3ccccc3)C(C)=C1C2(C)C (stereo not given in full) | -9% | · | 0% | 4% | 26% | ·
COC(=O)NC(c1cccc(F)c1)C(C(C)=O)C(=O)OC (stereo not given) | · | · | · | 3%[13.5 µM] | · | ·
CC(=O)OCC1OC(n2c(Br)nc3c(=O)[nH]c(N)nc32)C(OC(C)=O)C1OC(C)=O (stereo not given) | -16% | · | 0% | 16% | -7% | ·
Cc1ccc(CSCc2ccc(C(=O)NC3CCCC3)o2)cc1 | · | · | · | 22µM* | 1% | ·
CCN(CC)S(=O)(=O)c1cccc(-c2n[nH]c(=S)n2C(C)COC)c1 (stereo not given) | · | · | · | -4% | 8% | ·
CCCOC(=O)CSc1ncnc2sc3c(c12)CCC(C)C3 (stereo not given) | · | · | · | · | · | 1
COC(=O)[C@@]1(Cc2ccc(F)cc2)[C@@H]2C(=CC(=O)[C@H]2CC(=O)C(=O)N(C)C)CN1C(=O)c1ccccc1 | -2% | · | -2% | -5% | 0% | ·
CN1CCN(c2ncc3nc(-c4cccs4)c(=O)n(C[C@H]4CCCO4)c3n2)CC1 | ? | · | -11% | ? | 0% | ·
O=C(NC(=S)Nc1ccccc1N1CCCC1)c1ccc(F)cc1 | · | · | · | 7.5µM* | 15% | ·
O=C(O)CCCNC(=O)OCc1ccccc1 | 0% | -24 | -2% | 8% | -26%[38.3 µM] | -5
C=CCn1c(SCn2nnc3ccccc3c2=O)nnc1-c1ccc(Br)cc1 | -2% | -84* | -8% | 1% | 25%[38.3 µM] | -4
O=C(Nc1c2c(nn1-c1ccc(F)cc1)CS(=O)(=O)C2)C12CC3CC(CC(C3)C1)C2 | -13% | 7 | -1% | 4µM* | 7%[38.3 µM] | -5
CC(=O)Nc1ccc(C(=O)NC(CC(=O)O)c2ccc(Cl)cc2)cc1 (stereo not given) | -13% | -4 | 4% | -13% | 20%[38.3 µM] | 9
Cc1c(C(=O)N2CCOCC2)[nH]c2c1C(=O)CC(c1ccccc1Cl)C2 (stereo not given) | -17% | -84* | -4% | ? | 29%[38.3 µM] | 7
Cn1c(=O)c2c(nc(SCC(=O)O)n2Cc2cc3c(cc2Cl)OCO3)n(C)c1=O | 25µM* | 58 | 3% | 35µM* | 13%[38.3 µM] | 4
O=C(OCC1CO1)C1CCCCC1C(=O)OCC1CO1 (stereo not given) | 1% | · | 2% | 7% | 11% | ·
COC(=O)N1CCC2(CC1)CCN(c1ccccc1)CC2 | -2% | · | -4% | -4% | 14% | ·
COc1cccc(N2CCN(C(=O)c3ccc(CSc4nc5ccncc5[nH]4)cc3)CC2)c1 | -6% | 19 | -6% | 22µM* | 7% | ·
CCOC(=O)CCc1c(C)nc(SCC(=O)O)c(C#N)c1C | -22% | -14 | -5% | 25µM* | -8%[38.3 µM] | -3
Cc1cc(C(=O)c2ccc(Cl)cc2)c(NC(=O)CCl)s1 | -8% | 33 | 2% | 0.89µM* | 5% | -3
Cc1cc2oc(=O)cc(CSc3nc(N)cc(N)n3)c2cc1C(C)C | -27% | ? | -7% | 18µM* | 0%[38.3 µM] | 0
